Shown are actives, neighbours in structure and some others; about 5.9% of the full set was active somewhere.
NR0B1 inh = NR0B1 (DAX1) inhibition | P51843 | HEK293 Gal4-DAX1 luciferase reporter, luminescence | inhibition, % at 6.75 µM | 340,000 compounds, 0.99% hits | AID 504766;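 active means inhibition above the mean over all tested compounds plus 3 SD, cut at about 4.2% in these data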;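 further: 0% = DAX1-transfected cells with DMSO and 100% = empty-vector control cells with DMSO; inhibition shows as a rise in luminescence from relieved DAX1 repression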
AHR act = activators of human aryl hydrocarbon receptor | P35869 | AHR-responsive luciferase reporter cells, luminescence | activation, % at 5 µM | 320,000 compounds, 2.5% hits | AID 2796; in the data active means activation above about 47%;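 further: 0% = vehicle wells and 100% = reference agonist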
Target sequence (P35869 whole entry, looked up): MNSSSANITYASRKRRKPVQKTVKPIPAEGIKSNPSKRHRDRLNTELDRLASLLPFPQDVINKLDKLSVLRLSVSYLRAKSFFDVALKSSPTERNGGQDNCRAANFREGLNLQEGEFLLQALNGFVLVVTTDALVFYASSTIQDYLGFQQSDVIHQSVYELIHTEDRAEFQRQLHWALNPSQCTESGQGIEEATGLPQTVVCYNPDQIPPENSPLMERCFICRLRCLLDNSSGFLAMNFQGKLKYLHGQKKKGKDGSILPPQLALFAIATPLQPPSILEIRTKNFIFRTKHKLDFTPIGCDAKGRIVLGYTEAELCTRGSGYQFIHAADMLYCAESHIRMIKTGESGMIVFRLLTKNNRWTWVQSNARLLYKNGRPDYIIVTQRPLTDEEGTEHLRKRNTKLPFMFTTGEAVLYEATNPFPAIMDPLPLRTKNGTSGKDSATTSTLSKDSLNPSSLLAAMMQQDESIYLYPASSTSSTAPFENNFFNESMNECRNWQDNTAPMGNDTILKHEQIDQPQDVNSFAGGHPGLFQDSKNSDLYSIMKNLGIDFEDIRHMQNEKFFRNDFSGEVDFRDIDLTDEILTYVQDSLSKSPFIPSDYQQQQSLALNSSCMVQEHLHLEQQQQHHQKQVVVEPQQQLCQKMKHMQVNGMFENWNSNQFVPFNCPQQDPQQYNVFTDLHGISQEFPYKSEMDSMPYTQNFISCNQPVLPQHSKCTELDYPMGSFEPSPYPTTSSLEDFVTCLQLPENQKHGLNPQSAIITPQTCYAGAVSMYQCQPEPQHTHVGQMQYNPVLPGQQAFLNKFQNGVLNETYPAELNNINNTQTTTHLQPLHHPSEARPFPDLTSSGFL
HSP90 refold inh = blocks HSP90-mediated luciferase refolding in reticulocyte lysate. AID 1789. 290,000 compounds, 0.91% hits. Rabbit reticulocyte lysate, luciferase refolding luminescence, 3 h. inhibition, % at 5.6 µM;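 active means inhibition above the screen-wide mean plus 3 SD, computed separately per campaign, cut at about 16% in these data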;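 further: 0% = DMSO wells and 100% = 60 µM geldanamycin wells; inhibitors lower the luminescence because luciferase stays unfolded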
HSF1 inhib = HSF1 inhibition. 300,000 compounds, 0.77% hits. activity change, negative = inhibition, % at 7.5 µM (by protocol). NIH3T3-HGL HSE-luciferase, MG132-induced, luminescence 8 h; stronger effect = lower value;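 active means more than half of replicate wells show activity change below -50%, luminescence cut by over half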;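 further: luciferase reports HSF-1 transcriptional activity via heat shock element; 0% = median of DMSO wells and -100% = zero luminescence signal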
HSF-1 act = increases HSF-1 driven luciferase reporter signal; 300,000 compounds, 1.7% hits; AID 504408; activation, % at 9 µM; NIH3T3-HGL HSF-1 luciferase reporter, MG132, 8 h; 100% = twice DMSO control signal;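 active means mean replicate activation of at least 50% with a set share of replicates each reaching 50%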;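 further: 0% = median of the neutral control wells and 100% = twice that signal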
GAA850 FXN act = activators of GAA850 frataxin (FXN) promoter | activation, % at 6 µM | 360,000 compounds, 0.56% hits | HEK293 lucGAA850 FXN promoter luciferase reporter, 24 h; percent of 10 µM SAHA response;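 active means activation above the average of all compounds screened plus 3 SD, cutoff fixed separately per campaign, cut at about 7.5% in these data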;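 further: 0% = DMSO wells and 100% = 10 µM SAHA wells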
* hit, by the source's call; x = not tested or not shown.

SMILES | NR0B1 inh | AHR act | HSP90 refold inh | HSF1 inhib | HSF-1 act | GAA850 FXN act
CCc1nc2ccc(C(=O)Nc3ccc(NC(C)=O)cc3)cn2c1N(C)CCC(C)C | x | x | x | x | x | -3
C/C(=N\Nc1nc2ccccc2s1)c1cccs1 | 1 | 58* | -4 | 1 | 26 | 2
CCn1c(=O)n(CCc2ccccc2)c(=O)c2c3c(sc21)CCCC3 | 0 | 4 | 1 | -3 | -9 | 0
COc1ccccc1NCC(=O)NN=C1CCS(=O)(=O)c2ccc(F)cc21 | 0 | 49* | x | x | x | -1
Cc1ccc2c(COC(=O)c3ccccc3Br)cc(=O)oc2c1 | 0 | -1 | 3 | 44 | 88* | 4
CCNC(=S)NNC(=O)c1csc(CC)c1 | 7.0* | 2 | 1 | -1 | 22 | 3
Nn1c(SCC(=O)NCCC2=CCCCC2)nnc1C(F)(F)F | 0 | 50* | -5 | 0 | 9 | -1
NC(=O)c1ccc(C(F)(F)F)n(Cc2ccccc2Cl)c1=O | -1 | 7 | 0 | 6 | 10 | 5
CC(=O)/C(=N\Nc1ccccc1)Sc1cccc2cccnc12 | -2 | 43 | 3 | 167 | 187* | 2
O=c1cc(-c2ccccc2)oc2cc(O)cc(O)c12 | 2 | 5 | x | 10 | 19 | 4
CN(CCO)c1nc(N)c2c(N)nc3c(c2c1C#N)CC(=O)N3C1CCCC1 | x | 6 | 5 | 3 | 14 | x
Oc1ccc2ccccc2c1CN1CCN(C/C=C/c2ccccc2)CC1 | -1 | 15 | -1 | 128 | 185* | 1
Nc1cccc(-c2cnc3ccccc3n2)c1 | 1 | 13 | 4 | 15 | 31 | 3
COc1ccccc1NC1=C(Cl)C(=O)N(C2CCCCC2)C1=O | 1 | 1 | 2 | -85* | -87 | 1
Cc1cc2nc(-c3ccc[nH]c3=O)n(Cc3ccc(F)cc3)c2cc1C | 1 | 2 | -3 | 4 | 14 | 5
CS(=O)(=O)N(CC(=O)NCC1CCCO1)c1cc(Cl)c(Cl)cc1Cl (stereo unspecified) | 1 | 0 | 0 | -6 | 9 | 1
O=c1cnc2ccccc2n1Cc1ccc(Br)cc1 | 0 | 1 | -1 | 10 | 39 | 7
O=S1(=O)CC(O)C(N(CCO)C(=S)Nc2ccccc2)C1 (stereo unspecified) | 5.3* | -1 | -1 | 6 | -3 | -1
CCN(CC(=O)Nc1ccccc1C(F)(F)F)C(=O)C1CCC1 | 4 | -1 | x | -8 | -23 | -2
O=C(Nc1ccc(Cl)cc1C(=O)Nc1ccc(Br)cn1)c1ccco1 | 0 | 61* | 5 | 5 | 20 | -2
Nc1nonc1C(=O)NCCNC(=O)c1ccc(Cl)c(Cl)c1 | 2 | 3 | 0 | 3 | 20 | 1
Cc1cc2sc3ccc(C#CC4(O)CCCCC4)cc3c(=O)c2cc1C | -5 | -13 | x | -90* | -93 | -13
COC(=O)c1ccc(OC)c(CN2CCCN(Cc3ccc(F)cc3)S2(=O)=O)c1 | 0 | -1 | 1 | 0 | 29 | 3
COc1cc(NC(=O)CC(C)S(=O)(=O)c2cc3c(cc2C)NC(=O)CO3)cc(OC)c1OC (stereo unspecified) | 3 | 1 | -4 | 12 | 20 | 0
CC(C)(C)c1cc(C(=O)NCCCn2ccnc2)cc(C(C)(C)C)c1 | 1 | 9 | 1 | -3 | -6 | 2
SMILES | NR0B1 inh | AHR act | HSP90 refold inh | HSF1 inhib | HSF-1 act | GAA850 FXN act
Cc1cccc(N2CCN(CC(O)COc3ccccc3)CC2)c1 (stereo unspecified) | 4.8* | x | x | x | x | 4
O=C(Nc1nc(-c2ccc3c(c2)OCCO3)cs1)C1CCCC1 | 5.8* | 34 | -1 | 28 | 29 | 5
COC(=O)/C(=C\Nc1ccccc1N)c1ncc(C(F)(F)F)cc1Cl | 1 | 69* | -3 | 87 | 138* | 2
Cc1ccc(NCC(=O)N/N=C\c2ccc[nH]2)cc1 | x | 62* | 2 | -20 | -23 | -1
CCOc1ccccc1C(=O)Nc1ccc(NC(=O)c2ccccc2)cc1 | 1 | 2 | 2 | -79* | -83 | -2
CC(=O)/C(=N/Nc1ccc(Br)cc1)N1CCCc2ccccc21 | -1 | 4 | 0 | 22 | 57* | 1
Cc1ccccc1-c1cc2nc(-c3ccc([N+](=O)[O-])cc3)cc(=O)n2[nH]1 | -1 | 1 | -2 | -22 | -34 | 3
CNC(=O)CSc1nnc(-c2cccnc2)n1-c1ccc(C)cc1 | 4.4* | -1 | -5 | 5 | 7 | 1
CCc1ccccc1NC(=O)CN1CCN(C(=O)CNC(=O)c2ccc(-c3ccccc3)cc2)CC1 | -1 | 2 | x | x | x | -2
CCc1ccc(NC(=S)N(Cc2cccc(Br)c2)CC2CCC(C(=O)O)CC2)cc1 (stereo unspecified) | 0 | 5 | 2 | 9 | 26 | 1
CC1(C)CCC(=O)N2CC[C@H]3C[C@H](OC(=O)Nc4ccc5c(c4)OCO5)C[C@@H]1[C@H]32 | 1 | 60* | -8 | -3 | -10 | 0
CC(/C=N/NC(=O)c1cccc(F)c1)=C\c1ccccc1 | 1 | 8 | 11 | 57 | 83* | -2
Cc1ccc(C)c(NC(=O)c2cc(-c3cc(C)ccc3O)n[nH]2)c1 | 2 | 0 | 2 | 48 | 92* | 5
O=C(O)C1=C[C@@H](c2ccc(C(F)(F)F)cc2)C[C@@H](OCCCCO)O1 | 1 | 2 | x | 3 | -10 | 1
CCN(CC)C(=O)CSC1=N/C(=C/c2ccco2)C(=O)N1c1ccc(OC)c(Cl)c1 | 0 | 0 | 4 | 45 | 67* | -2
CC(=O)Nc1ccc(S(=O)(=O)NCCC(=O)NNC(=O)c2ccncc2)cc1 | 0 | 1 | x | 2 | -9 | 0
COc1ccccc1-c1nc(COc2ccc(Cl)cc2Cl)no1 | 4.6* | 0 | -2 | 23 | 42 | 5
CN1CCN(/N=C/c2c3ccccc3c(Cl)c3ccccc23)CC1 | -1 | 57* | -1 | 1 | 0 | 2
Cc1cccc(NC(=S)Nc2cccc3ccccc23)c1 | 1 | 63* | 7 | -6 | -11 | 2
O=C(CSc1nc2ccc(N3CCOCC3)cc2c(=O)n1CCc1ccccc1)NCC1CCCO1 (stereo unspecified) | 0 | 43 | 2 | 1 | 3 | 3
COc1ccc(S(=O)(=O)Cc2ccc(C(=O)NCCCN(C)c3ccccc3)o2)cc1 | 0 | 4 | 4 | 27 | 60* | 1
CN(CC(=O)Nc1ccccc1Br)C(=O)CN(C)C1CCCCC1 | 1 | 1 | x | x | x | 0
CCOc1ccccc1NC(=O)c1cccc(NC(=O)C2CCCC2)c1 | 0 | 60* | 2 | 0 | -10 | -2
CC1CCN(CCc2nc3cc(NC(=O)C(C)C)ccc3n2C)CC1 | 1 | 4 | -2 | -12 | -10 | 3
CCN1CCN(c2nc(N(C)c3ccccc3)nc(N)c2[N+](=O)[O-])CC1 | 1 | -1 | -2 | -3 | 3 | 3
